# An excerpt weighted towards active compounds, which were near 3.7% of everything screened.
# MLL AF4-AF9 inh = blocks AF4 peptide binding to human AF9 | P42568 | AID 651704 | inhibition, % at 10 µM | 350,000 tested, 0.47% active | AlphaScreen, biotin-AF4 peptide binding to FLAG-AF9;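 active = every replicate reaching a set inhibition limit, whatever the replicate mean, cut at about 25% in these data; inconclusive = mean inhibition reaches that limit but some replicates miss it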;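 note: 0% = plate neutral control median and 100% = total signal loss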
# Target sequence (P42568 whole entry, looked up): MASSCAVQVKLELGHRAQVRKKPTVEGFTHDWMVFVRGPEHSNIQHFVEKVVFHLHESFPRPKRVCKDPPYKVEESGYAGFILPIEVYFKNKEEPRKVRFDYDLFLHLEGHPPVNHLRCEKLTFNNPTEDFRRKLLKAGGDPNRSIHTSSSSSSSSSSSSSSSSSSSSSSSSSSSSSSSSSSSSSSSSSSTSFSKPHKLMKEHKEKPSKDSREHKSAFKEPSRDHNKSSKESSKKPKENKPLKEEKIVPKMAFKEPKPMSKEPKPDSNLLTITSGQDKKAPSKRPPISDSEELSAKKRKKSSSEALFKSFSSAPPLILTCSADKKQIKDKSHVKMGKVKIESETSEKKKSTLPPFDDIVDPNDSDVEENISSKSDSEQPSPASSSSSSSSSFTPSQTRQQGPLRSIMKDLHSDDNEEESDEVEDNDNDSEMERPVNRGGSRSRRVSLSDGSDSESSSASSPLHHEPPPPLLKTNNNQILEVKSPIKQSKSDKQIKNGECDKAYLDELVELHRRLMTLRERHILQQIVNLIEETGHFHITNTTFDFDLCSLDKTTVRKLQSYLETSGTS
# MITF TRPM1 HTS = activators of MITF-driven TRPM1 promoter activity in SK-MEL-5 cells; activation, % at 12.5 µM; 300,000 tested, 0.75% active; AID 588334; SK-MEL-5 TRPM1-promoter luciferase, 24 h; % of positive control, neutral wells = 0;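 active = mean activation of at least 80% with every replicate also reaching 80%; inconclusive = mean reaches 80% but some replicate falls short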;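 note: 0% = neutral control wells and 100% = parthenolide positive control wells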
# rRNA inh HTS = inhibits bacterial ribosomal RNA function over humanized ribosomes; E. coli WT GFP vs humanized-ribosome RFP mutants, fluorescence, 24 h; active compounds read low; DMSO median 0, no signal -100; GFP signal change (wild-type ribosome), % (concentration not given with the values); 350,000 tested, 1.6% active; AID 720706;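 active = significant combined selectivity score with lowered wild-type GFP, culture density cut under 30%, mutant RFP and density less affected; inactive = any of these conditions unmet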
# esBAF inh = SWI/SNF esBAF complex inhibition | 350,000 tested, 2% active | reporter increase, % at 12.5 µM | AID 602393 | mouse ES cells, Bmi1-luciferase knock-in reporter, 24 h; 100% = twice the neutral-well signal; in the data active = activation above about 40%; inconclusive = no clear call, values can overlap the other calls;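 note: 0% = median of the plate's neutral control wells and 100% = double that signal; a rise in the Bmi1 reporter signal indicates esBAF inhibition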
# Wnt bcat act = Wnt/beta-catenin pathway activation; activation, % at 9.35 µM; 300,000 tested, 1.2% active; Wnt/beta-catenin reporter cell assay, activator, plate reader; in the data active = activation above about 30%, passing the limit was not always enough; inconclusive = no clear call, values can overlap the other calls;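 note: 0% = neutral control wells and 100% = positive control wells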
# Active calls of the source: *; ? = inconclusive; . = not tested or not shown.
SMILES,MLL AF4-AF9 inh,MITF TRPM1 HTS,rRNA inh HTS,esBAF inh,Wnt bcat act
O=C(Cn1c2[n+](c3ccc(C(F)(F)F)cc31)CCCCC2)c1ccc2c(c1)OCCO2,2,-14,-38*,.,-2
O=C(O)c1ccc(N/N=C/c2ccncc2)cc1,1,-8,-1,.,8
COC(=O)N/N=C/c1ccc(OC(=O)/C=C/c2ccco2)cc1,0,.,.,.,53*
COc1ccc(NC(=S)NC(=O)c2ccc(Br)o2)cc1,.,90*,.,46*,24
Cc1ccc(SCC(=O)Nc2ccccc2N2CCOCC2)cc1,-3,-13,-28*,2,-4
CC(C)C(Cl)=NOC(=O)Nc1ccc(F)cc1,4,.,-4,.,-4
CCOC(=O)[C@]12Cc3c(cc(OC)c(OC)c3OC)[C@H]1N(Cc1ccccc1)C(=O)c1cc(OC)ccc12,1,.,3,.,-2
CC(=O)N(C)C[C@@H]1Oc2ncc(C#C[C@@H](C)O)cc2C(=O)N([C@H](C)CO)C[C@@H]1C,-5,.,-1,1,.
COc1ccc(N2CCN(Cc3nc(Cc4cccc(F)c4)no3)C(C)C2)cc1 (stereo not drawn),15,-19,-23*,-3,-1
COc1ccc(NC(=O)N(C)C[C@H]2Oc3ccc(NC(=O)CCCN(C)C)cc3C(=O)N([C@@H](C)CO)C[C@H]2C)cc1,0,.,4,-4,.
O=C(COc1ccccc1)Nc1cccc(-c2ccc(N3CCOCC3)nn2)c1,1,86*,-7,-7,?
CCC(=O)Nc1ccc2c(c1)nc(CCNC(=O)c1ccco1)n2C,-4,0,3,-2,-1
O=S(=O)(Nc1nc2ccccc2nc1N1CCc2ccccc2C1)c1ccc(Cl)cc1,.,6,.,.,41*
Nc1ccc2nc(SCc3cccc(F)c3)sc2c1,3,75,-31*,23,-1
O=C(c1ccccc1)c1coc2ccc(O)c(Cl)c12,10,76,-45*,?,0
O=C1N=C(N2CCCCC2)SC1=C1CCCCC1,.,47,.,75*,.
O=C1CN(C(=O)CSc2nc3ccccc3c(=O)n2CC2CCCO2)c2ccccc2N1 (stereo not drawn),0,-2,-3,.,-2
COc1cccc(Nc2ncnc3c2cnn3-c2cccc(C)c2)c1,.,.,.,56*,.
N#C/C(=C/c1ccc(N2CCCCC2)o1)C(=O)Nc1ccc(Cl)cc1,.,78,.,60*,.
Cc1nc2ccc(NC(=O)Cc3ccccc3F)cc2s1,-2,121*,-7,.,-1
Cc1csc(NC(=O)CSc2nnc(-c3ccoc3C)o2)n1,.,.,.,43*,21
N#Cc1ccccc1COC(=O)c1cccc(S(=O)(=O)N2CCCC2)c1,-3,6,-29*,-4,1
COc1ccc([N+](=O)[O-])cc1/C=N/NC(=O)CNC(=O)C(c1ccccc1)c1ccccc1,.,-2,.,.,.
O=C(Nc1ccc(Br)cc1)Nc1ccccc1Cl,-2,82*,-25,?,31*
CCc1n[nH]c(=O)n1Cn1c(CC)n[nH]c1=O,.,2,.,-8,3
SMILES,MLL AF4-AF9 inh,MITF TRPM1 HTS,rRNA inh HTS,esBAF inh,Wnt bcat act
Cc1c(C(=O)OCC(=O)NCC2CCCO2)oc2ccccc12 (stereo not drawn),-3,-11,-2,1,2
Cc1cc(Cl)ccc1NC(=S)NC(C)(C)C,-2,8,-35*,.,-3
COc1cccc(/C=N/Nc2ccc([N+](=O)[O-])cc2)c1O,0,104*,-3,31,40*
O=C(C[C@@H]1CC[C@H]2[C@@H](COC[C@@H](O)CN2C(=O)c2ccccc2)O1)Nc1ccccc1,.,.,-1,0,.
Cc1nc(/C=C/c2ccccc2)cc(/C=C/c2ccccc2)n1,.,17,.,35,29
COc1ccc(NC(=O)N(C)C[C@H]2Oc3c(NS(C)(=O)=O)cccc3C(=O)N([C@H](C)CO)C[C@H]2C)cc1,-2,.,3,-2,.
O=C1/C(=C/c2cccs2)Cc2ccccc21,.,18,.,17,?
CC(CCc1ccccc1)NC(=O)CN(C)Cc1ccccc1F (stereo not drawn),-3,3,-29*,6,-1
Cc1cc(C(=O)COC(=O)c2ccc(NC(=O)CC#N)cc2)c(C)n1-c1ccc(OC(F)F)cc1,-2,-2,-7,.,-2
CCCNC(=O)C[C@@H]1C[C@H]2c3cc(NC(=O)CN(C)C)ccc3O[C@H]2[C@@H](CO)O1,.,.,1,0,.
CC(=O)C1=C(O)C(=O)N(c2ccccn2)C1c1ccccc1[N+](=O)[O-] (stereo not drawn),1,-19,3,0,1
Cc1ccc(NC(=O)COC(=O)C2CC3C=CC2C3)cc1S(=O)(=O)N1CCCCC1 (stereo not drawn),-22,8,-26*,.,1
C/C(=N\NS(=O)(=O)c1ccc(C)c([N+](=O)[O-])c1)c1cc2ccccc2o1,.,-8,.,.,.
O=C1Oc2ccccc2C(=O)/C1=C\N1CCN(c2ccccc2)CC1,0,-17,-33*,-6,0
C[C@@H]1CCCCO[C@H](CN(C)C(=O)Nc2cccc3ccccc23)[C@H](C)CN([C@@H](C)CO)C(=O)c2cc(NC(=O)CCC(F)(F)F)ccc2O1,.,.,-1,45*,.
CN(C)c1ccc(C(=N)Cc2ccc3ccccc3n2)cc1,0,.,2,.,12
Cc1ccc(-c2nc3ccccc3[nH]2)cc1NC(=O)c1ccco1,.,29,.,37,2
Cc1ccc(C(=O)Nc2ccc3c(c2)CCC3)cc1,-4,-19,-7,-56,0
Cc1cc(C(=O)N/N=C/c2ccccc2)c(C)o1,1,.,-2,.,16
O=C(OCc1c(-c2ccccc2)ncc2ccccc12)c1cccs1,-19,6,-21*,7,5
CCCn1cnc2c(cnn2-c2ccc(F)cc2)c1=O,.,38,.,52*,.
COC(=O)c1nn(-c2ccc3c(c2)OCO3)cc1O,.,44,.,.,.
Nc1ncccc1OCc1ccc(Cl)c(Cl)c1,4,.,-21*,.,47*
O=C(C[C@H]1CC[C@@H]2[C@H](COC[C@@H](O)CN2C(=O)Nc2cc(Cl)cc(Cl)c2)O1)N1CCOCC1,.,.,-34*,0,.
CCOC(=O)c1cc2ccc3ccccc3c2s1,.,53,.,75*,.
SMILES,MLL AF4-AF9 inh,MITF TRPM1 HTS,rRNA inh HTS,esBAF inh,Wnt bcat act
O=C(NNC(=O)C1CCCO1)c1ccccc1Cl (stereo not drawn),.,3,.,-6,-6
COc1cccc(C2C(C#N)=C(N)N(N(C)C)C3=C2C(=O)CCC3)c1OC (stereo not drawn),-1,3,6,-6,0
COc1ccc(NC(=O)CCN2C(=O)c3ccccc3S2(=O)=O)cc1,.,-2,.,4,.
Cc1cc(Br)ccc1SCC(=O)OCC(=O)NC1CCCC1,-3,9,-3,-3,-7
COc1ccc(CN2C(=O)c3ccccc3C2(C)c2nc3ccccc3[nH]2)cc1 (stereo not drawn),-4,.,9,.,-2
Cc1cn(-c2ccc(Br)cc2)[nH]c1=O,-3,23,15,52*,11
